From PubChem BioAssay
Results filed as inconclusive are left out. For some assays here: Entries with a potency or affinity are not part of this list. Active and inactive are the calls of the source. Unless noted, how the calls were made is not given here.

Experiments:
[1] = blockers of polyQ-driven CASP3 activation – cell-based (AID 1583); conditions: polyglutamine-induced caspase-3 activation, cell assay; stronger effect = higher value;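 tested at 10 µM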
[2] = yeast 75Q aggregation reduction – 75Q-TubU reporter (AID 1593); conditions: Yeast 75Q polyglutamine aggregation reporter
[3] = blockers of cytochrome c efflux from mitochondria – biochemical, purified mitochondria (AID 1603); conditions: stronger effect = lower value;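 further: mouse liver mitochondria challenged with calcium chloride; signal normalized to the plate average as 100%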
[4] = polyglutamine aggregate formation blockers (AID 1604); conditions: polyglutamine-induced protein aggregation inhibition assay; stronger effect = higher value; tested at 2.5 µM
[5] = glutamate transport activators, MN-1 cells, MN-1 cell line (AID 1612); conditions: MN-1 motor neuron cells, stronger effect = higher value;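 further: tested at 1 µM final; 0% = mean of DMSO vehicle wells on each plate; positive means more glutamate uptake than control and negative means less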
[6] = 75Q-TubH aggregate inhibition, S. cerevisiae, yeast (AID 1616); conditions: S. cerevisiae 75Q-TubH polyglutamine aggregation suppression; stronger effect = higher value
[7] = compounds altering circadian rhythm period length – cell-based, LOPAC library, luminescence reporter (AID 2774); conditions: circadian reporter cells, at 7 µM, actives lie on both sides;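 further: values are relative to mean of DMSO wells on each plate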
[8] = target: ATP-dependent translocase ABCB1 (Homo sapiens) (UniProt P08183); experiment: P-glycoprotein substrate transport blockade – cell-based (AID 377; in the data active means fluorescence slope change above about 50%); conditions: MDR1-expressing cells, fluorescent substrate accumulation slope; stronger effect = higher value; concentration not given here
[9] = restoration of touch response, mutant HTT neurons – whole organism, C. elegans mechanosensory neurons, N-terminal huntingtin (AID 1599); conditions: C. elegans polyQ-huntingtin mechanosensory neurons, stronger effect = higher value
[10] = compounds altering viability of human ES cells (AID 493140); conditions: human embryonic stem cell survival screen; stronger effect = higher value;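 further: cells exposed to compounds for four days before counting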
[11] = GFP-Q80 aggregate reduction, neuronal-like cells, cell-based, NGF-treated PC12, GFPQ80 (AID 1614); conditions: PC12 NGF-treated GFP-polyQ80 inclusion reduction;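 further: lower means fewer inclusions and 0 means no inclusions at all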
[12] = antimalarial activity against Dd2 strain (AID 2302;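 active means growth inhibition above 50% at the single 2 µM test dose, taken to imply half-maximal potency below 2 µM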;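 further: 0% = DMSO untreated growth and 100% = chloroquine plus artemisinin killed control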); conditions: P. falciparum Dd2 in RBCs, LDH growth readout, 72 h; at 2 µM; stronger effect = higher value
[13] = human hepatoma cell viability loss – ATP luminescence, cytotoxicity control for P. falciparum antimalarial project, primary screen (AID 2303;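 active means inhibition above 50%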;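 further: 0% = DMSO wells and 100% = digitonin-killed cells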); conditions: HepG2 viability, 24-48 h, at 10 µM, stronger effect = higher value
[14] = target: L-lactate dehydrogenase (Plasmodium falciparum (isolate CDC / Honduras)) (UniProt Q27743); experiment: PfLDH activity inhibition – cell lysate, 3D7 strain, counter-screen for P. falciparum growth inhibition project (AID 2304);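 further: 0% = vehicle and 100% = reference inhibitor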; conditions: P. falciparum 3D7 crude extract, LDH APAD/NBT absorbance; at 2 µM; stronger effect = higher value
[15] = inhibition of 3D7 malaria parasite growth – strain 3D7 (AID 2306);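 further: 0% = DMSO wells and 100% = chloroquine plus artemisinin control wells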; conditions: P. falciparum 3D7 erythrocytic growth, LDH absorbance, 72 h; at 2 µM; stronger effect = higher value

L-lactate dehydrogenase (Plasmodium falciparum (isolate CDC / Honduras)), sequence (Q27743 whole entry, looked up): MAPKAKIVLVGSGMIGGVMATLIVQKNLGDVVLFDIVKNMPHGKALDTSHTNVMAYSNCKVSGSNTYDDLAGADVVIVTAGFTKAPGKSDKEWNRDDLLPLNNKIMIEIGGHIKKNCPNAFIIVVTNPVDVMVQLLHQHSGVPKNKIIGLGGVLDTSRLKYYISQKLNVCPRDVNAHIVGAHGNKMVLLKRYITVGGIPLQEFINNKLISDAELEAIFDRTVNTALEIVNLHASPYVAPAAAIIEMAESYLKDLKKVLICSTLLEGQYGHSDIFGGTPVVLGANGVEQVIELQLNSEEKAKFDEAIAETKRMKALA
ATP-dependent translocase ABCB1 (Homo sapiens), sequence (P08183 whole entry, looked up): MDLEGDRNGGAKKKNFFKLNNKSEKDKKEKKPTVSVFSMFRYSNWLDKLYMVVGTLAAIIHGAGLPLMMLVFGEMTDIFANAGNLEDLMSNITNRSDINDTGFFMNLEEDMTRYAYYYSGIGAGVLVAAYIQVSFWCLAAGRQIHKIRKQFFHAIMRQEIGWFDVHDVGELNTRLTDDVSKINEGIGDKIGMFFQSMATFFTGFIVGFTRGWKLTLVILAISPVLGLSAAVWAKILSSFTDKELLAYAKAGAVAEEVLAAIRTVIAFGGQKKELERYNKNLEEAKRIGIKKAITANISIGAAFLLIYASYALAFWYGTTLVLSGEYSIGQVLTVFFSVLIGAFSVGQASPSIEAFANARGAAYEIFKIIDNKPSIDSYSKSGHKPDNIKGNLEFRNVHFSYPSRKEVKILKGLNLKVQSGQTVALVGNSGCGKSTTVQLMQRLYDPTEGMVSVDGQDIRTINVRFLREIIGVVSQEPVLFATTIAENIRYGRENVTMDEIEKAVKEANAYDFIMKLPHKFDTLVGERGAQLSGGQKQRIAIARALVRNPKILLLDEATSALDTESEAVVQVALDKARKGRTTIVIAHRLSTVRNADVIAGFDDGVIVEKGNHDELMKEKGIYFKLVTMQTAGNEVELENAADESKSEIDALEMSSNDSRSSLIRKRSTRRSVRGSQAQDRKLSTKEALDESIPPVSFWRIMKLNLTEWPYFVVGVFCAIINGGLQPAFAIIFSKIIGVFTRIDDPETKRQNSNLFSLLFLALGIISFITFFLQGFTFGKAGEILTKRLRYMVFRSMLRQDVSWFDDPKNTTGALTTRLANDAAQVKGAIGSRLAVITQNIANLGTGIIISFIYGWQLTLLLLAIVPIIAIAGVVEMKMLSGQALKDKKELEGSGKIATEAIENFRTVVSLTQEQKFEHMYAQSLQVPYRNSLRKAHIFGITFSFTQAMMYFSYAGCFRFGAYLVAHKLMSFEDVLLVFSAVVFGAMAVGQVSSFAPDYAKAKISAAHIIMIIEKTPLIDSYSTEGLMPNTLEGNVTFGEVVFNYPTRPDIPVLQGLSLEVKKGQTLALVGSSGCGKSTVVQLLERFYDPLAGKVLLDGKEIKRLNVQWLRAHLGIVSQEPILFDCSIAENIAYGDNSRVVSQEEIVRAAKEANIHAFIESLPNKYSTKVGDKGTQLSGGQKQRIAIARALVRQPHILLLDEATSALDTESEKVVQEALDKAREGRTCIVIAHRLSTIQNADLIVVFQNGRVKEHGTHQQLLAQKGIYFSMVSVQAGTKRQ

`Cc1cc(O)cc(C)c1Cl` showed an inhibition [1] of 0.93%, a score [2] of 0.53 and a cytochrome c release ratio [3] of 5.53. It also gave an inhibition of aggregation [4] of 81.6%, a glutamate uptake change [5] of -5.88% and an aggregation suppression score [6] of 0.248.
With `CC(=O)O[C@]1(C(C)=O)CC[C@H]2[C@@H]3C=C(Cl)C4=CC(=O)[C@@H]5C[C@@H]5[C@]4(C)[C@H]3CC[C@@]21C` the period change [7] was 0.03 h (inactive).
With `CCCCC(CC)CN=C(N)NC(N)=NCCCCCCN=C(N)NC(N)=NCC(CC)CCCC` (stereo not given) the fluorescence slope change [8] was 152% (active), the score [2] was -1.46 and the rescue above control [9] was 0. It also gave a cytochrome c release ratio [3] of 26.4, an inhibition of aggregation [4] of 88% and a glutamate uptake change [5] of -50.4%. The aggregation suppression score [6] was -0.456 and the survival [10] was 0.25 (inactive).
`CC1=NN(c2ccccc2)C(=O)C1` gave an inhibition [1] of -19.6%, a score [2] of 1.27 and a cytochrome c release ratio [3] of 0.94. For the same molecule, the inhibition of aggregation [4] was 10.2%, the glutamate uptake change [5] was -0.14% and the inclusion score [11] was 2. The aggregation suppression score [6] was 0.985.
For `O=C1CCc2cc(OCCCCc3nnnn3C3CCCCC3)ccc2N1`, the period change [7] was 0.02 h (inactive).
With `CN(C)CC[C@@H](c1ccc(Cl)cc1)c1ccccn1` the period change [7] was -0.255 h (inactive).
With `Cc1cn[nH]c1` the period change [7] was 0.23 h (inactive).
With `Cc1nc(N)nc(N)c1-c1ccc(Cl)c(Cl)c1` the growth inhibition [12] was -1% (inactive), the inhibition [13] was 66% (active) and the inhibition [14] was 3% (inactive). For the same molecule, the growth inhibition [15] was 95% (active).
`CCCCNc1ccc(C(=O)OCCN(C)C)cc1` gave an inhibition [1] of 3.42%, a score [2] of 1.3 and a cytochrome c release ratio [3] of 0.87. It also gave an inhibition of aggregation [4] of 21.1%, a glutamate uptake change [5] of 5.32% and an inclusion score [11] of 2. For the same molecule, the aggregation suppression score [6] was 1.05, the period change [7] was 0.035 h (inactive) and the survival [10] was 12.4 (inactive).
`CC/C(=C(/CC)c1ccc(O)cc1)c1ccc(O)cc1` showed an inhibition [1] of 48.1%, a score [2] of 0.36 and a rescue above control [9] of -4.53. It also gave a cytochrome c release ratio [3] of 0.65, an inhibition of aggregation [4] of 38.5% and a glutamate uptake change [5] of -14.4%. For the same molecule, the aggregation suppression score [6] was 0.447 and the survival [10] was 3.75 (inactive).
With `O=C(Nc1cccc(C2=NCCN2)c1)Nc1cccc(C2=NCCN2)c1` the growth inhibition [12] was 99% (active), the inhibition [13] was 16% (inactive) and the inhibition [14] was 7% (inactive). For the same molecule, the growth inhibition [15] was 98% (active).
With `COc1cc2c(cc1OC)-c1cc(=Nc3c(C)cc(C)cc3C)n(C)c(=O)n1CC2` the growth inhibition [12] was 29% (inactive), the inhibition [13] was 14% (inactive) and the inhibition [14] was 0% (inactive). For the same molecule, the growth inhibition [15] was 92% (active) and the period change [7] was 0.41 h (inactive).
In the case of `CN1CCN(C(c2ccccc2)c2ccccc2)CC1`, the fluorescence slope change [8] is reported as 59.4% (active) and the survival [10] is reported as 4.58 (inactive).
For `O=C(CCCN1CCN(c2ccccn2)CC1)c1ccc(F)cc1`, the survival [10] was 14.6 (inactive).
With `Oc1cc(O)c2c(c1)O[C@H](c1ccc(O)c(O)c1)[C@H](O)C2` the fluorescence slope change [8] was -0.6% (inactive).
In the case of `CNC1(C)C2CCC(C2)C1(C)C` (stereo not given), the period change [7] is reported as 0.19 h (inactive) and the survival [10] is reported as 42 (inactive).
In the case of `COc1cc(OC)c(C(=O)CCCN2CCCC2)c(OC)c1`, the fluorescence slope change [8] is reported as 82.5% (active) and the survival [10] is reported as 9.58 (inactive).
In the case of `Oc1ccc(OCc2ccccc2)cc1`, the survival [10] is reported as 3.58 (inactive).
In the case of `C[n+]1cc2c3c(ccc2c2ccc4cc5c(cc4c21)OCO5)OCO3`, the period change [7] is reported as -0.18 h (inactive) and the survival [10] is reported as 1.33 (inactive).
With `C[C@]12CC[C@@H]3c4ccc(O)cc4CC[C@H]3[C@@H]1CCC2=O` the period change [7] was -0.125 h (inactive) and the survival [10] was 2.5 (inactive).
In the case of `C[C@@H]1C[C@H]2[C@@H]3C[C@H](F)C4=CC(=O)C=C[C@]4(C)[C@@]3(F)[C@@H](O)C[C@]2(C)[C@@]1(O)C(=O)CO`, the fluorescence slope change [8] is reported as 57.3% (active) and the survival [10] is reported as 2.17 (inactive).
For `CCc1oc2ccccc2c1C(=O)c1cc(Br)c(O)c(Br)c1`, the fluorescence slope change [8] was 56.7% (active) and the survival [10] was 13.1 (inactive).
For `Nc1ccc(S(=O)(=O)Nc2ccc(Cl)nn2)cc1`, the fluorescence slope change [8] was -13.4% (inactive) and the survival [10] was 5.17 (inactive).
In the case of `CN1CCCCC1CCN1c2ccccc2Sc2ccc(S(C)=O)cc21` (stereo not given), the fluorescence slope change [8] is reported as 54.4% (active) and the survival [10] is reported as 3.42 (inactive).
In the case of `CCOC(=O)n1ccn(C)c1=S`, the fluorescence slope change [8] is reported as 99.3% (active) and the survival [10] is reported as 11.8 (inactive).
In the case of `CC1CC(OC(=O)C(O)c2ccccc2)CC(C)(C)N1C` (stereo not given), the fluorescence slope change [8] is reported as 23.1% (inactive) and the survival [10] is reported as 2.33 (inactive).
With `Nc1ncnc2c1ncn2[C@@H]1O[C@H](COP(=O)(O)O)[C@@H](O)[C@H]1O` the fluorescence slope change [8] was 73% (active) and the survival [10] was 7.33 (inactive).
With `N#Cc1ccc(C(c2ccc(C#N)cc2)n2cncn2)cc1` the survival [10] was 1.25 (inactive).
With `CC(=O)OCC(=O)[C@@]1(O)[C@H](C)C[C@H]2[C@@H]3CCC4=CC(=O)C=C[C@]4(C)[C@@]3(F)[C@@H](O)C[C@@]21C` the fluorescence slope change [8] was 109% (active) and the survival [10] was 16.5 (inactive).
In the case of `COc1ccc2nc(S(=O)Cc3ncc(C)c(OC)c3C)[nH]c2c1` (stereo not given), the fluorescence slope change [8] is reported as 50.5% (active) and the survival [10] is reported as 10.2 (inactive).
For `CC(=O)[C@@]1(O)CC[C@H]2[C@@H]3C[C@H](C)C4=CC(=O)C=C[C@]4(C)[C@@]3(F)[C@@H](O)C[C@@]21C`, the fluorescence slope change [8] was 10.7% (inactive) and the survival [10] was 6.17 (inactive).
For `CCOC(=O)OC(C)OC(=O)[C@@H]1N2C(=O)[C@@H](NC(=O)[C@H](N)c3ccccc3)[C@H]2SC1(C)C` (stereo not given in full), the fluorescence slope change [8] was 97.9% (active) and the survival [10] was 16.9 (inactive).
For `CCN(CCCc1ccccc1)CCCc1ccccc1`, the fluorescence slope change [8] was 72.6% (active) and the survival [10] was 6.17 (inactive).
For `Cc1ccc(S(=O)(=O)NC(=O)NN2CC3CCCC3C2)cc1` (stereo not given), the fluorescence slope change [8] was 10.5% (inactive) and the survival [10] was 5.67 (inactive).
With `COc1cc2c3cc1Oc1cc(ccc1O)C[C@@H]1c4c(cc(OC)c(O)c4Oc4ccc(cc4)C[C@@H]3N(C)CC2)CC[N+]1(C)C` the fluorescence slope change [8] was 8.4% (inactive).
For `O=C(CCNNC(=O)c1ccncc1)NCc1ccccc1`, the period change [7] was -0.045 h (inactive) and the survival [10] was 17.5 (inactive).
For `CC1(C)O[C@@H]2C[C@H]3[C@@H]4CCC5=CC(=O)CC[C@]5(C)[C@@]4(F)[C@@H](O)C[C@]3(C)[C@]2(C(=O)CCl)O1`, the fluorescence slope change [8] was 26.3% (inactive) and the survival [10] was 5.5 (inactive).
For `Cc1cc2c(C(C)C)c(O)c(O)c(C=O)c2c(O)c1-c1c(C)cc2c(C(C)C)c(O)c(O)c(C=O)c2c1O`, the fluorescence slope change [8] was 93.5% (active) and the survival [10] was 5.5 (inactive).
For `COc1ccccc1N1CCN(CC(O)COc2cccc3ccccc23)CC1` (stereo not given), the period change [7] was 0.04 h (inactive) and the survival [10] was 8.25 (inactive).
With `COCCCC/C(=N\OCCN)c1ccc(C(F)(F)F)cc1` the period change [7] was -0.015 h (inactive) and the survival [10] was 6.67 (inactive).
In the case of `CC[C@]12CCCN3CCc4c(n(c5ccccc45)[C@@](O)(C(=O)OC)C1)[C@@H]32`, the fluorescence slope change [8] is reported as 8.1% (inactive) and the survival [10] is reported as 10.1 (inactive).
For `c1cnc(N2CCN(Cc3ccc4c(c3)OCO4)CC2)nc1`, the period change [7] was -0.05 h (inactive) and the survival [10] was 3.67 (inactive).
For `CC(C)NCC(O)COc1ccc(COCCOC(C)C)cc1` (stereo not given), the survival [10] was 6.5 (inactive).
In the case of `Cc1[nH]c(=O)c(C#N)cc1-c1ccncc1`, the period change [7] is reported as -0.005 h (inactive) and the survival [10] is reported as 9.17 (inactive).
For `CCCCNc1c(C(=O)OCC)c(C)nc2c1cnn2CC`, the period change [7] was 0.105 h (inactive) and the survival [10] was 17.3 (inactive).
With `COc1cc2nc(N3CCN(C(=O)C4CCCO4)CC3)nc(N)c2cc1OC` (stereo not given) the period change [7] was 0.02 h (inactive) and the survival [10] was 3.75 (inactive).
For `CCCCCN(CCCCC)C(=O)C(CCC(=O)O)NC(=O)c1ccc(Cl)c(Cl)c1` (stereo not given), the period change [7] was 0.13 h (inactive) and the survival [10] was 1.92 (inactive).
In the case of `COc1cc(-c2ccc(=O)[nH]n2)ccc1OC(F)F`, the period change [7] is reported as -0.1 h (inactive) and the survival [10] is reported as 1.92 (inactive).
For `CC1(C)NC(=O)N(c2ccc([N+](=O)[O-])c(C(F)(F)F)c2)C1=O`, the period change [7] was 0.085 h (inactive) and the survival [10] was 0.917 (inactive).
For `Cc1nc2n(c(=O)c1CCN1CCC(c3noc4cc(F)ccc34)CC1)CCCC2`, the period change [7] was 0.015 h (inactive) and the survival [10] was 5 (inactive).
